From PubChem BioAssay
Only a selection was taken, and hits are over-represented in it overall.
ALOX12 inh: Primary qHTS assay for inhibitors of human arachidonate 12S-lipoxygenase (ALOX12): Round 2; actives 1.1% (n = 580,000); purified 12hLO, xylenol orange hydroperoxide absorbance; Potency, µM (top dose mostly 108 µM), inactives show at the highest dose activity change, negative = inhibition, usual class: inhibitors; AID 1671190, 2021; Polyunsaturated fatty acid lipoxygenase ALOX12 (Homo sapiens), P18054; further: on the % scale 0 is the no-effect control and ±100 the full control effect
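Purified human 12hLO (150 nM final) in 25 mM Hepes, 0.01% Triton X-100, pH 7.0 was preincubated 15 min at room temperature with compound. Then 40 uM arachidonic acid was added, 30 min. Hydroperoxide was read by Fe-XO absorbance ratio 573/405 nm.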
G9a inh: qHTS Assay for Inhibitors of Histone Lysine Methyltransferase G9a; Histone-lysine N-methyltransferase EHMT2 (Homo sapiens), Q96KQ7; G9a H3K9 monomethylation, AlphaScreen, 2 h; Potency, µM (top dose mostly 102 µM), for inactives: at the top dose activity, negative = inhibition, most hits filed as inhibitors; actives 8.8% (n = 350,000); further: on the % scale 0 is the no-effect control and ±100 the full control effect; nearly all actives have a fitted effect of over 75% in size
Target sequence (Q96KQ7 913-1193 limits assumed): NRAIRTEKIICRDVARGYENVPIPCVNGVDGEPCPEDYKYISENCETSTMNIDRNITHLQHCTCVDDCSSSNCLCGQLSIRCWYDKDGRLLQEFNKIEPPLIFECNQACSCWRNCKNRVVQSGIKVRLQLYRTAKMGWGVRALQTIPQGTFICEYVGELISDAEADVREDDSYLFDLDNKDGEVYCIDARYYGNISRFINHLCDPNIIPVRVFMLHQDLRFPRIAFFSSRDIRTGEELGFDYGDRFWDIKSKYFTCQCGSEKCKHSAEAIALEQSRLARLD
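Signal arises when biotinylated H3K9 peptide, once monomethylated, bridges streptavidin donor and antibody-captured acceptor beads. Enzyme at 20 nM was preincubated 15 min with test compounds; peptide 500 nM and SAM 20 uM then reacted for 2 h.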
Glioma ERSR ind: qHTS for Inducers of the Endoplasmic Reticulum Stress Response (ERSR) in Human Glioma: qHTS; Potency, µM, without a hit: at the top dose activation, usual class: activators; actives 0.02% (n = 420,000); U87-MG GRP78 promoter luciferase reporter, 16 h; further: series mostly up to about 76 µM; % of control where 0% means no effect; nearly all actives have a fitted effect of over 35% in size
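Stably transfected U87-MG glioma cells carrying a GRP78-based luciferase sensor; 16 h compound incubation. Luminescence end-point read 10 min after Bright-Glo addition at room temperature.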
VDR inh: Inhibitors of the vitamin D receptor (VDR): qHTS; Potency, µM, without a hit: max response, negative = inhibition, hits mostly inhibitors; Vitamin D3 receptor (Homo sapiens), P11473; actives 0.93% (n = 400,000); VDR-SRC2-3 peptide fluorescence polarization, 2 h; AID 504847, 2011; further: on the % scale 0 is the no-effect control and ±100 the full control effect
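Two reagent solutions held at 4 deg C in the dark were dispensed, compounds pinned at 23 nl, and the mixture incubated 2 h at room temperature. Read-out: fluorescence polarization of VDR–SRC2-3 peptide binding.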
Sfp inh: qHTS Assay for Inhibitors of Bacillus subtilis Sfp phosphopantetheinyl transferase (PPTase); Biochemical Sfp PPTase activity, qHTS; Potency, µM, inactives show largest response in the series, negative = inhibition, actives largely listed as inhibitors; actives 3.5% (n = 310,000); AID 1490, 2009;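 further: the enzyme is Sfp with the accession as filed and its product quenches rhodamine fluorescence; 0% = enzyme reaction without inhibitor and -100% = no enzyme wells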
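Sfp 15 nM + cpd, 15 min RT; start w/ rhodamine-CoA 5 uM, BHQ-2-YbbR 12.5 uM (final); 50 mM Hepes pH 7.6, 10 mM MgCl2, 0.01% NP-40, 0.01% BSA; read 525/598 nm at 0 and 30 min.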
* hit, by the source's call; ? = inconclusive; · = no result given; ! = repeats disagree; [ ] = another dose, or the depositor's remark. The call rests on the fitted dose curve; in most records, active means well fitted curve in the direction sought with a large enough effect; inconclusive means small, poorly fitted or top-dose-only effect, or another doubt; inactive means no such curve, though single readings can be large; an effect the other way counts as inactive or inconclusive. Potency means the concentration at half of the fitted maximal effect.

SMILES | ALOX12 inh | G9a inh | Glioma ERSR ind | VDR inh | Sfp inh
O=C(Nc1cccc(C(F)(F)F)c1)O[C@@H]1CO[C@H]2[C@@H]1OC[C@@H]2n1cc(-c2ccccn2)nn1 | -3.7% | · | · | · | ·
CC1CCc2c(sc3[nH]c(=S)n(C)c(=O)c23)C1 (stereo not given) | -27.3% | 3.55µM* | -2.1% | ? | 79.4µM*
Nc1c(C(=O)O)sc2nc3c(cc12)CCCC3 | ? | 22.4µM* | 3.5% | -26.1% | -14.9%
Cc1ccnc(SCC(=O)c2cccs2)n1 | -7.4% | 35.5µM* | 0.7% | 6.3% | -15.9%
CC(=O)Nc1ccc(C(=O)CSc2nnc(-c3ccc(O)cc3)n2CC2CCCO2)cc1 (stereo not given) | ? | 20µM* | -0.4% | -2.8% | ?
O=C(/C=C/c1cccs1)NC(=S)NNC(=O)Cc1cccs1 | 261.6% | 4.47µM* | 2.9% | 3.5% | 22.9%
CC(C)(C)c1ccc(OCCOc2ccc(C(C)(C)C)cc2NC=O)c(NC=O)c1 | 0.0% | -8.6%[0.501 µM] | -6.5% | 0.8% | 56.2µM*
Cc1cc(F)ccc1NC(=O)c1nn(CC(C)C)c(=O)c2ccccc12 | -11.0% | · | · | · | ·
C[C@@H]1C(=O)O[C@H]2[C@H]1CC[C@@]1(C)Cc3sc(NCCc4ccccn4)nc3[C@@H](C)[C@H]21 | 49.0%[176 µM] | · | · | · | ·
Cn1cc(C(C(=O)O)N2CCCC2)c2cc(C(=O)O)ccc21 (stereo not given) | -9.3% | · | · | · | ·
O=C(OCc1nnnn1-c1ccccc1)C1(c2ccccc2)CC1 | 33.8% | · | · | · | ·
Cc1ccc(-c2cc(C(=O)Nc3nccs3)c3ccccc3n2)o1 | 1.41µM* | 4.47µM* | 1.1% | 7.3% | ?
Cc1nnsc1C(=O)Oc1ccc(C#N)cc1 | -26.2% | 15.8µM* | -1.1% | -2.8% | ·
CCn1c2c(c(=O)n1-c1ccccc1)CCN(CCCc1ccccc1)C2 | 28.2µM* | · | · | · | ·
CC(C)n1c(N2CCN(C)CC2)nc2c1c(=O)[nH]c(=O)n2C | 25.8% | · | · | · | ·
CCOC(=O)C1CCN(S(=O)(=O)c2ccc3c(c2)CC(=O)N3C)CC1 | 44.7µM* | 44.7µM* | -1.4% | -12.0% | -7.8%
O=C(Oc1ccc2c(c1)O/C(=C\C=C\c1ccccc1)C2=O)c1cccs1 | -22.7% | · | · | · | ·
COc1ccc(S(=O)(=O)N2CCN(CC(=O)Nc3c(C)n[nH]c3C)CC2)cc1OC | 0.562µM* | · | -4.3% | -11.4% | ·
O=c1cc(O)nc(-c2ccccc2)s1 | ? | 44.7µM* | -3.6% | -23.0% | 12.6µM*
O=C(c1ccccc1)c1nn(-c2ccccc2)c2nnc(Cc3ccccc3)c(=O)n12 | -18.7% | 10µM* | -2.3% | -3.6% | 1.5%
CCc1ccccc1NC(=O)c1ccc2c(O)c(S(=O)(=O)c3ccccc3)c(=O)[nH]c2c1 | ? | 15.8µM* | -1.3% | 12.1% | ·
COc1ccccc1C(=O)n1nc(-c2ccco2)nc1SC | -5.4% | ? | -0.6% | -8.7% | -17.8%
COc1ccc2c(c1)C(NC(=O)c1cn(CCN)nn1)CC(C)(C)O2 (stereo not given) | -35.1% | · | · | · | ·
CCOC(=S)SCc1cn2cccc(C)c2n1 | -2.7% | 31.6µM* | 3.7% | 17.3% | ?
CCOC(=O)C1CCN(Cc2nc3ccc([N+](=O)[O-])cc3c(=O)n2-c2ccc(OC)cc2OC)CC1 | -3.2% | 31.6µM* | -2.2% | ? | 5.4%
SMILES | ALOX12 inh | G9a inh | Glioma ERSR ind | VDR inh | Sfp inh
CCOC(=O)c1sc(NC(=O)Nc2ccccc2)cc1C | ? | ? | -2.9% | 11.8% | 35.5µM*
CN(C)/C=C/C(=O)c1ccccc1 | 1.1% | · | 1.6% | -7.2% | ?
Clc1cccc(N/N=C/c2ccncc2)c1 | ? | ? | 8.6% | 7.6% | -1.7%
Cn1cccc1Cc1nnc(SCC(N)=O)n1CCc1ccccc1 | 175.6% | 44.7µM* | -3.7% | -11.6% | -2.4%
Cc1cccc(NC(=O)c2nc(S(C)(=O)=O)ncc2Cl)c1 | -13.3% | 8.91µM* | -11.7% | ? | ·
CC1CC(=O)Nc2ccccc2N1C(=O)Cn1cnc2c(Cl)cc(Cl)cc2c1=O (stereo not given) | -27.3% | · | · | · | ·
O=C(NNC(=S)Nc1ccccc1)c1ccc2ncccc2c1 | -0.2% | 28.2µM* | 4.3% | -3.2% | -10.7%
C=CCNC(=O)CN1CCC(c2cc3ccccc3[nH]2)CC1 | 18.9% | · | · | · | ·
O=C(Cc1ccc(Cl)cc1)NNC(=O)C1CCCCC1 | 1.9% | · | · | · | ·
